Results: paper PMC5540273 (PLoS ONE, 2017)

Columns and labels:
Settings in all cases: concentration: 1 μM, replicates: in singlicate; n = 1
MAPKAPK5 = test system: MAPKAPK5
MARK1 = test system: MARK1
MARK2 = test system: MARK2
MARK3 = test system: MARK3
MARK4 = test system: MARK4
MAST1 = test system: MAST1
MEK1 = test system: T1, MEK1
T1 construct: gene MAP2K1

MEK2 = test system: T2, MEK2
T2 construct: gene MAP2K2

MEK3 = test system: T3, MEK3
T3 construct: gene MAP2K3

MEK4 = test system: T4, MEK4
T4 construct: gene MAP2K4
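Note: KINOMEscan kinase panel screen.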

| SMILES | %Inh (MAPKAPK5) | %Inh (MARK1) | %Inh (MARK2) | %Inh (MARK3) | %Inh (MARK4) | %Inh (MAST1) | %Inh (MEK1) | %Inh (MEK2) | %Inh (MEK3) | %Inh (MEK4) |
| --- | --- | --- | --- | --- | --- | --- | --- | --- | --- | --- |
| COc1cccc(C(=O)Nc2cccc(Oc3ccc4nc(NC(=O)C5CC5)cn4n3)c2)c1 | 0% | 17% | 0% | 0% | 10% | 0% | 28% | 43% | 15% | 0% |
| Nc1ncnc2c1nc(-c1ccccc1)n2-c1ccccc1 [SKF-97293] | 0% | 27% | 0% | 39% | 33% | 47% | 15% | 14% | 50% | 35% |
| C[C@@H](Oc1cc(-n2cnc3cc(-c4ccnc(NCCS(C)(=O)=O)c4)ccc32)sc1C(N)=O)c1ccccc1Cl [GSK907232] | 0% | 11% | 34% | 43% | 20% | 6% | 0% | 0% | 0% | 26% |
| Cc1ccc(C(=O)Nc2ccc(Nc3ccnc4cc(-c5nccs5)ccc34)cc2O)cc1.Cl [GW494702] | 0% | 0% | 0% | 0% | 0% | 15% | 13% | 0% | 0% | 21% |
| CC(=O)N1CCN(c2ccc(Nc3nccc(-c4sc(C(C)C)nc4-c4cccc(NS(=O)(=O)c5cccc(Cl)c5)c4)n3)cn2)CC1 [GSK1660437] | 0% | 0% | 0% | 0% | 12% | 0% | 1% | 0% | 23% | 99.2% |
| Cn1cc(-c2[nH]c3cc(NC(=O)[C@H](N)C4CCCCC4)cc4c3c2C=NNC4=O)cn1 | 0% | 83% | 88% | 88% | 91.8% | 87% | 65% | 67% | 46% | 14% |
| O=C(Nc1n[nH]c2cc(-c3ccoc3)ccc12)C1CC1 [SB-738481] | 10% | 11% | 15% | 0% | 0% | 37% | 2% | 18% | 23% | 3% |
| Cc1ccc(C(=O)N2CC[C@@H](O)C2)cc1-n1c(C)cc(OCc2ccc(F)cc2F)c(Br)c1=O | 0% | 0% | 0% | 0% | 0% | 0% | 0% | 36% | 0% | 0% |
| COc1cc(Nc2nccc(-c3c(-c4cccc(NC(=O)c5c(F)cccc5F)c4)nn4ccccc34)n2)cc(OC)c1OC [GSK323521] | 3% | 6% | 0% | 51% | 17% | 0% | 4% | 0% | 0% | 41% |
